This note sets out measurements from PubChem BioAssay (EPA / NIEHS).

A short description of experiment [1]: ATG_TGFb_CIS: Attagene CIS-FACTORIAL HepG2 Assay for human Transforming Growth Factor (TGF) (AID 2282967; active = hit-call score of the fitted dose curve at least 0.9, where 1 is the maximum; inactive = score below 0.9). As to conditions: HepG2 Attagene CIS TGFb reporter, mRNA transcription; actives raise or lower the signal. Summed up: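 HepG2 cells transiently transfected with cis-promoter-driven multiplexed reporter units; 24 h compound exposure. Reporter mRNA measured by RT-PCR, 6-FAM labeling, HpaI digestion and capillary electrophoresis; bidirectional fit versus DMSO baseline.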

Experiment [2] can be described thus: ATG_VDRE_CIS: Attagene CIS-FACTORIAL HepG2 Assay for human Vitamin D Receptor Element (VDRE) (AID 2282968; active = hit-call score of the fitted dose curve at least 0.9, where 1 is the maximum; inactive = score below 0.9). The settings on record: HepG2 VDRE cis-reporter transcription, actives raise or lower the signal. Summed up: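 In transiently transfected HepG2 liver cells, gain or loss of reporter mRNA after 24 h exposure is scored relative to DMSO, using fluorescence detection by capillary electrophoresis of RT-PCR products.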

The target in experiment [3] is Nuclear receptor subfamily 1 group I member 3 (Homo sapiens) (UniProt Q14994). As to the kind of experiment: ATG_CAR_TRANS: Attagene TRANS-FACTORIAL HepG2 Assay for human Constitutive Androstane Receptor (CAR) (AID 2282969).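 Also: activators raise reporter mRNA above DMSO so AC50 marks induction.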 As to conditions: HepG2 Attagene TRANS-FACTORIAL CAR reporter. Summed up:
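Readout is reporter mRNA induction, quantified by fluorescent primer extension and capillary electrophoresis after RT-PCR. Cells were HepG2 transiently carrying chimeric NR-Gal4 constructs with GAL4-UAS reporters, treated for 24 h; activity scored upward from DMSO.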

Experiment [4] has as its target Estrogen receptor (Homo sapiens) (UniProt P03372). Briefly: ATG_ERa_TRANS: Attagene TRANS-FACTORIAL HepG2 Assay for human Estrogen Receptor alpha (ERa) (AID 2282970). The settings on record: HepG2 Attagene TRANS ERa GAL4 reporter, mRNA. Summed up:
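After 24 h of compound treatment, RNA from HepG2 cells bearing transfected GAL4-UAS reporter constructs is converted to cDNA, amplified and fluorescently labelled. Capillary electrophoresis resolves the ERa-linked reporter; DMSO serves as negative control.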

Experiment [5] deals with Steroid hormone receptor ERR1 (Homo sapiens) (UniProt P11474). Briefly: ATG_ERRa_TRANS: Attagene TRANS-FACTORIAL HepG2 Assay for human Estrogen-Related Receptor alpha (ERRa) (AID 2282971). The settings on record: HepG2 Attagene TRANS reporter, ERRa transactivation. Summed up: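 Transfected HepG2, 24 h dosing, ERRa-Gal4 chimera driving GAL4-UAS reporter. Readout: reporter mRNA via RT-PCR plus capillary electrophoresis (fluorescence). Positive direction vs DMSO control.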

In experiment [6] the target is X-box-binding protein 1 (Homo sapiens) (UniProt P17861). As to the kind of experiment: ATG_Xbp1_CIS: Attagene CIS-FACTORIAL HepG2 Assay for human X-box Binding Protein 1 (XBP1) (AID 2282972; active = hit-call score of the fitted dose curve at least 0.9, where 1 is the maximum; inactive = score below 0.9). The settings on record: HepG2 XBP1 cis-element reporter, Attagene multiplex; actives raise or lower the signal. The method, boiled down: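 HepG2 cells transiently transfected with multiple cis-element reporter units report endogenous TF activity; 24 h exposure, then reporter mRNA measured by RT-PCR, 6-FAM labelling, HpaI digestion and capillary electrophoresis. Bidirectional fitting versus DMSO.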

The nature of experiment [7]: ATG_M_19_TRANS: Attagene TRANS-FACTORIAL HepG2 Assay for M19 Transcription Factor (Internal Marker) (AID 2282974). The settings on record: HepG2 Attagene TRANS-FACTORIAL M19 internal marker reporter. The method, boiled down: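 24 h chemical exposure of transiently transfected HepG2 (MRTU library). RNA → oligo(dT) RT → PCR → 6-FAM labelling → HpaI cut → CE fluorescence. Positive-direction fit vs DMSO baseline; background internal-marker readout.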

Experiment [8] in a line: ATG_GAL4_TRANS: Attagene TRANS-FACTORIAL HepG2 Assay for GAL4 (Internal Marker) (AID 2282976). The settings on record: HepG2 Attagene TRANS GAL4 internal marker reporter. The method, boiled down: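 RT-PCR/capillary electrophoresis readout of reporter mRNA. HepG2, transient MRTU transfection (GAL4-UAS reporters), 24 h compound exposure. Background-control endpoint, positive direction vs DMSO baseline.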

The target of experiment [9] is Estrogen-related receptor gamma (Homo sapiens) (UniProt P62508). Briefly: ATG_ERRg_TRANS: Attagene TRANS-FACTORIAL HepG2 Assay for human Estrogen-Related Receptor gamma (ERRg) (AID 2282977).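 Also: hits increase reporter signal over DMSO so potencies reflect activators.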 As to conditions: HepG2 Attagene TRANS reporter, ERRg transactivation. The method, boiled down:
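HepG2 cells transiently transfected with multiplexed GAL4-UAS reporter units and chimeric NR-Gal4 constructs were exposed to test chemicals for 24 h. Reporter mRNA was measured by RT-PCR, 6-FAM primer extension, HpaI digestion and capillary electrophoresis; gain-of-signal versus DMSO.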

The target in experiment [10] is Bile acid receptor (Homo sapiens) (UniProt Q96RI1). As to the kind of experiment: ATG_FXR_TRANS: Attagene TRANS-FACTORIAL HepG2 Assay for Farnesoid X Receptor (FXR) (AID 2282979).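 Also: hits raise reporter mRNA above DMSO so AC50 marks FXR activation.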 As to conditions: HepG2 Attagene TRANS FXR-GAL4 reporter transcription. Summed up:
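Read-out: fluorescent reporter transcripts quantified by capillary electrophoresis after RT-PCR of total RNA. Source cells were HepG2 transiently carrying chimeric NR-GAL4 plus GAL4-UAS reporter units, dosed 24 h. Activity fitted upward relative to DMSO baseline.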

In experiment [11] the target is Oxysterols receptor LXR-alpha (Homo sapiens) (UniProt Q13133). As to the kind of experiment: ATG_LXRa_TRANS: Attagene TRANS-FACTORIAL HepG2 Assay for human Liver X Receptor alpha (LXRa) (AID 2282980). As to conditions: HepG2 Attagene TRANS reporter, LXRa transactivation. The method, boiled down:
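Read-out: reporter transcript levels by RT-PCR plus capillary electrophoresis, fluorescence intensity. Transiently transfected HepG2, exogenous NR-GAL4 chimera, GAL4-UAS reporters; 24 h compound exposure. Activity = increase over DMSO negative control.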

Experiment [12] is described as follows: ATG_M_32_TRANS: Attagene TRANS-FACTORIAL HepG2 Assay for M32 Transcription Factor (Internal Marker) (AID 2282984).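 Also: transcript level of a background control reporter unit measured by RT-PCR and capillary electrophoresis.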 As to conditions: HepG2 Attagene TRANS M32 internal marker reporter. The method, boiled down: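 Using transiently transfected HepG2 cells exposed to test chemicals for 24 h, reporter transcripts are converted to labelled cDNA fragments and quantified by capillary electrophoresis. DMSO defines the activity baseline.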

Experiment [13] deals with Transcriptional activator Myb (Homo sapiens) (UniProt P10242). Briefly: ATG_Myb_CIS: Attagene CIS-FACTORIAL HepG2 Assay for human Myeloblastosis (Myb) Proto-Oncogene Transcription Factor (AID 2282986; active = hit-call score of the fitted dose curve at least 0.9, where 1 is the maximum; inactive = score below 0.9). The settings on record: HepG2 Attagene CIS-FACTORIAL Myb reporter transcription; actives raise or lower the signal. Summed up:
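HepG2, transient MRTU transfection (cis-element promoters, endogenous TF activity), 24 h compound exposure. Readout: reporter mRNA via RT-PCR, 6-FAM labeling, HpaI digest, capillary electrophoresis. Gain/loss fit vs DMSO.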

Experiment [14] deals with Nuclear respiratory factor 1 (Homo sapiens) (UniProt Q16656). Briefly: ATG_NRF1_CIS: Attagene CIS-FACTORIAL HepG2 Assay for human Nuclear Respiratory Factor 1 (NRF1) Orphan Gene (AID 2282987; active = hit-call score of the fitted dose curve at least 0.9, where 1 is the maximum; inactive = score below 0.9). The settings on record: HepG2 NRF1 cis-element reporter, Attagene multiplex; actives raise or lower the signal. Summed up: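 Endogenous NRF1-driven reporter transcription measured in transiently transfected human HepG2 liver cells. Readout: reporter mRNA by RT-PCR and capillary electrophoresis with fluorescence detection, 24 h post-dosing. Gain or loss of signal fitted relative to DMSO baseline.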

The target in experiment [15] is Androgen receptor (Homo sapiens) (UniProt P10275). Briefly: ATG_AR_TRANS: Attagene TRANS-FACTORIAL HepG2 Assay for human Androgen Receptor (AR) (AID 2282973). As to conditions: HepG2 Attagene TRANS-FACTORIAL AR reporter transcription. The method, boiled down: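 Readout is reporter transcript abundance, quantified by fluorescent RT-PCR products separated on capillary electrophoresis. Human HepG2 liver cells carried transiently transfected NR-Gal4 chimera plus GAL4-UAS reporter constructs and were dosed for 24 h; activity scored upward versus DMSO.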

Experiment [16] deals with Glucocorticoid receptor (Homo sapiens) (UniProt P04150). As to the kind of experiment: ATG_GR_TRANS: Attagene TRANS-FACTORIAL HepG2 Assay for human Glucocorticoid Receptor (GR) (AID 2282978).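 Also: activators score as hits since higher reporter transcript over DMSO is fitted.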 The settings on record: HepG2 Attagene TRANS GR reporter, mRNA transcription. Summed up:
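Transient MRTU transfection of HepG2 (GAL4-UAS reporters, exogenous NR-GAL4 chimeras), 24 h dosing. Readout: reporter transcript via RT-PCR + capillary electrophoresis fluorescence. Positive direction vs DMSO baseline.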

For experiment [17], the target named is Oxysterols receptor LXR-beta (Homo sapiens) (UniProt P55055). As to the kind of experiment: ATG_LXRb_TRANS: Attagene TRANS-FACTORIAL HepG2 Assay for human Liver X Receptor beta (LXRb) (AID 2282981). The settings on record: HepG2 Attagene TRANS GAL4-LXRb reporter, mRNA. Summed up:
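Cells: HepG2, transiently transfected with GAL4-UAS reporter units plus LXRb-Gal4 fusion. Treatment: 24 h. Detection: reporter mRNA by RT-PCR, 6-FAM labelling, HpaI digestion, capillary electrophoresis.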

Experiment [18] can be described thus: ATG_M_06_TRANS: Attagene TRANS-FACTORIAL HepG2 Assay for M06 Transcription Factor (Internal Marker) (AID 2282983). The settings on record: HepG2 Attagene TRANS M06 internal marker reporter. Summed up:
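After a 24 h chemical treatment of transfected HepG2, RNA underwent DNase I treatment, reverse transcription and reporter-specific PCR; labelled, HpaI-digested products were sized by capillary electrophoresis. Signal increase relative to DMSO defined activity.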

Experiment [19] addresses Hepatocyte nuclear factor 4-alpha (Homo sapiens) (UniProt P41235). As to the kind of experiment: ATG_HNF4a_TRANS: Attagene TRANS-FACTORIAL HepG2 Assay for human Hepatocyte Nuclear Factor 4 alpha (HNF4a) (AID 2282982). The settings on record: HepG2 HNF4a transactivation reporter, mRNA readout. Summed up:
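Transfected HepG2 reporter cells are dosed for 24 h; reporter RNA is reverse-transcribed, amplified, fluorescently labelled and HpaI-digested before CE sizing. Positive-direction fit against DMSO.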

For experiment [20], the target named is Nuclear receptor subfamily 4 group A member 2 (Homo sapiens) (UniProt P43354). As to the kind of experiment: ATG_NURR1_TRANS: Attagene TRANS-FACTORIAL HepG2 Assay for human Nuclear Receptor Related Protein 1 (NURR1) (AID 2282985). As to conditions: HepG2 Attagene TRANS reporter, mRNA readout. Summed up:
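Cells: HepG2, transiently transfected. Exposure: 24 h. Detection: fluorescence of labelled RT-PCR products separated by capillary electrophoresis; upward fit versus DMSO.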

The structures appear in SMILES notation. Results filed as inconclusive are left out. The source made the active and inactive calls. The calls were made as follows, unless noted: active = hit-call score of the fitted dose curve at least 0.9, where 1 is the maximum; inconclusive = response in the unintended direction; inactive = score below 0.9.

Sequence of Nuclear receptor subfamily 1 group I member 3 (Homo sapiens) (Q14994 whole entry, looked up, the tested form may be a part): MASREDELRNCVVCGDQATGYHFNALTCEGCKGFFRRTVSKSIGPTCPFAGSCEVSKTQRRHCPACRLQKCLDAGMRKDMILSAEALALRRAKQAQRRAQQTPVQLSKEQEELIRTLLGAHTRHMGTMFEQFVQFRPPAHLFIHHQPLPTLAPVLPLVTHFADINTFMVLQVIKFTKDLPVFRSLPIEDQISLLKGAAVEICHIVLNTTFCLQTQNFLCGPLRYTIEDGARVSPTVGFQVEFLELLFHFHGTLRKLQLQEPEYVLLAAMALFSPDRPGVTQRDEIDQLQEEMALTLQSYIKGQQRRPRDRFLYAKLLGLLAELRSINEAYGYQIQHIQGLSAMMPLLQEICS
Sequence of Estrogen receptor (Homo sapiens) (P03372 whole entry, looked up, the tested form may be a part): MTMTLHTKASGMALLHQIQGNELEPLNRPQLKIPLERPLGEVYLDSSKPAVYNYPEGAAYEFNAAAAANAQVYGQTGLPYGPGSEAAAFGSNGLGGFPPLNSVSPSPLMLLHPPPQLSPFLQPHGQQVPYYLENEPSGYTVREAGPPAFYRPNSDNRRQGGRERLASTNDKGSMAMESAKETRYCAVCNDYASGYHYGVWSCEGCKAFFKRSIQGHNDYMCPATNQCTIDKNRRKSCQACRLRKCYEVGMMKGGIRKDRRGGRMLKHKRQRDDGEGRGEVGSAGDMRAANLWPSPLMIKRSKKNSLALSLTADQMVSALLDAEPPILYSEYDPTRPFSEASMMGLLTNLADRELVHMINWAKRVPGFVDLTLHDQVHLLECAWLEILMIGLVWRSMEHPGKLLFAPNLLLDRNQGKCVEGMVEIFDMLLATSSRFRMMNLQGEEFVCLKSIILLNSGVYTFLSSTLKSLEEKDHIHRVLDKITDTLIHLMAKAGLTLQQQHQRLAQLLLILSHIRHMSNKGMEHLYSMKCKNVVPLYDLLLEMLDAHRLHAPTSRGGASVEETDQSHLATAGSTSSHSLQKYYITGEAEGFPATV
Sequence of Nuclear respiratory factor 1 (Homo sapiens) (Q16656 whole entry, looked up): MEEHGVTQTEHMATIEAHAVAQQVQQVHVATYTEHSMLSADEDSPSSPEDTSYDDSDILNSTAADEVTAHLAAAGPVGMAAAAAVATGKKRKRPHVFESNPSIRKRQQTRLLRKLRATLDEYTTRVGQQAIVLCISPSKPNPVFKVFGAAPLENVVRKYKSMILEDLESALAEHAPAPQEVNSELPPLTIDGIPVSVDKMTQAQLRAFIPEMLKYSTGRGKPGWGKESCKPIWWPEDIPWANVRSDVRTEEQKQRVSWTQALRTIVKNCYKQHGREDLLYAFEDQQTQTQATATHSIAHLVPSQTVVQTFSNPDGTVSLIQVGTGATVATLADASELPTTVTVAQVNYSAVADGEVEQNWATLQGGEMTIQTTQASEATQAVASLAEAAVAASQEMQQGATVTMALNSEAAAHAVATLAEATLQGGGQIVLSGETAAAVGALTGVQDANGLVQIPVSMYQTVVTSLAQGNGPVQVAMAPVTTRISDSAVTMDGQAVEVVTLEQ
Sequence of Bile acid receptor (Homo sapiens) (Q96RI1 whole entry, looked up, the tested form may be a part): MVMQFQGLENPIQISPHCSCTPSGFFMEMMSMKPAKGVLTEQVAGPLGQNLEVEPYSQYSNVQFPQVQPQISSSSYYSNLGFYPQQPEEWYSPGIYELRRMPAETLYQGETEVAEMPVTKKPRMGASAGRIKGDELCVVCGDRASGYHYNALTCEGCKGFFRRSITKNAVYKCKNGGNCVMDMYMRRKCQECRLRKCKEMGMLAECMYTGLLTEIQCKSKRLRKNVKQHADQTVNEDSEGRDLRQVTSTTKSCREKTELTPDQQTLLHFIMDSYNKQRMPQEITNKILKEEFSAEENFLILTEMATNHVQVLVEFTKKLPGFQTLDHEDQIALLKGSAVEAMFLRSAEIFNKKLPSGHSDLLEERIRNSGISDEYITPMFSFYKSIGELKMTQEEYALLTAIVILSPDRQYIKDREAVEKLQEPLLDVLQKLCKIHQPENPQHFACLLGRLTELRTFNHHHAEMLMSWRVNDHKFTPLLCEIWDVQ
Sequence of Transcriptional activator Myb (Homo sapiens) (P10242 whole entry, looked up): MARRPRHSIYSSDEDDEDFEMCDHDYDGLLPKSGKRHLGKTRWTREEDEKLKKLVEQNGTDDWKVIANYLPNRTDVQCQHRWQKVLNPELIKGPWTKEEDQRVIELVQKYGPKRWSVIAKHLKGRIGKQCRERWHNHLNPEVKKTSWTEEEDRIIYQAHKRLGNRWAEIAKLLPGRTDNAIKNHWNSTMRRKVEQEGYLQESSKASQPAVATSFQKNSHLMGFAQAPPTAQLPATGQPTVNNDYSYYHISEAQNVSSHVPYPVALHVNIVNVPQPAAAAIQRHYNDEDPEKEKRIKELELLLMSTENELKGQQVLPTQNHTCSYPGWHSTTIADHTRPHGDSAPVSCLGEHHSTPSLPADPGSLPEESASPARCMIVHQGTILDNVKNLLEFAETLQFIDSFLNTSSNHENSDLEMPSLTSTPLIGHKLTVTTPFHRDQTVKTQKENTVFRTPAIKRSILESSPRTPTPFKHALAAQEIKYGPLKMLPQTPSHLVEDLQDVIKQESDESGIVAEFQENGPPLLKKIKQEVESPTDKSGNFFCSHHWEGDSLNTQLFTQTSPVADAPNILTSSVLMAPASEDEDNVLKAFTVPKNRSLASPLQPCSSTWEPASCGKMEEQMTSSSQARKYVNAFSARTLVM
Sequence of X-box-binding protein 1 (Homo sapiens) (P17861 whole entry, looked up): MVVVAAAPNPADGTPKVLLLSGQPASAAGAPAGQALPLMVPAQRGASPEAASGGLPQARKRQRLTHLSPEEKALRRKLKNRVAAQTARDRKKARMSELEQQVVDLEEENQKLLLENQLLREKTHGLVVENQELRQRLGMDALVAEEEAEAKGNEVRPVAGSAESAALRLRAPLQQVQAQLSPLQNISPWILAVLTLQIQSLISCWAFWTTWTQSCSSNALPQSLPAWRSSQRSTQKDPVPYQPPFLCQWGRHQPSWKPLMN
Sequence of Estrogen-related receptor gamma (Homo sapiens) (P62508 whole entry, looked up, the tested form may be a part): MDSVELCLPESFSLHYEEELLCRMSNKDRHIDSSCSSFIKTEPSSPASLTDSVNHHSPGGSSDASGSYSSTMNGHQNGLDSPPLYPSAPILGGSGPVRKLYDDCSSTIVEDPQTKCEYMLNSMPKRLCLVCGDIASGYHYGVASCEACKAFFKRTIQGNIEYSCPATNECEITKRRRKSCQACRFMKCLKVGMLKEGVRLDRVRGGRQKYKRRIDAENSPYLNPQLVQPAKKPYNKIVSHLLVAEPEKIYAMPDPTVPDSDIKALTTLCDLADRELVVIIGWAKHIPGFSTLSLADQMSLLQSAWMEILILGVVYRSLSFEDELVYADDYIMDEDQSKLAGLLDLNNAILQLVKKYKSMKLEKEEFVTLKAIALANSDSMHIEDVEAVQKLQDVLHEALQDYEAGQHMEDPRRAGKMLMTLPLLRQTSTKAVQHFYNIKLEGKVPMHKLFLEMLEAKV
Sequence of Steroid hormone receptor ERR1 (Homo sapiens) (P11474 whole entry, looked up, the tested form may be a part): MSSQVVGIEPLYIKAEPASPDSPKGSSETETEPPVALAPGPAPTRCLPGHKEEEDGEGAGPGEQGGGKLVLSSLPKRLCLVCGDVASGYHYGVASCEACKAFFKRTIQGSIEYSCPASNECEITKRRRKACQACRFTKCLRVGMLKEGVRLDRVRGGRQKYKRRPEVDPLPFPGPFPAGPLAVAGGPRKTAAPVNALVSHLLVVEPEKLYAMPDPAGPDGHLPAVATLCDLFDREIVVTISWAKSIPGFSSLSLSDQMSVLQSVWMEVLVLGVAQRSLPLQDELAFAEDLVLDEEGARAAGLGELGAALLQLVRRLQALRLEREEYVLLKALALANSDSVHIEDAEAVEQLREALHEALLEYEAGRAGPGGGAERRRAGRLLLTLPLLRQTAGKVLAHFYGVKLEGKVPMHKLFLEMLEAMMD
Sequence of Glucocorticoid receptor (Homo sapiens) (P04150 whole entry, looked up, the tested form may be a part): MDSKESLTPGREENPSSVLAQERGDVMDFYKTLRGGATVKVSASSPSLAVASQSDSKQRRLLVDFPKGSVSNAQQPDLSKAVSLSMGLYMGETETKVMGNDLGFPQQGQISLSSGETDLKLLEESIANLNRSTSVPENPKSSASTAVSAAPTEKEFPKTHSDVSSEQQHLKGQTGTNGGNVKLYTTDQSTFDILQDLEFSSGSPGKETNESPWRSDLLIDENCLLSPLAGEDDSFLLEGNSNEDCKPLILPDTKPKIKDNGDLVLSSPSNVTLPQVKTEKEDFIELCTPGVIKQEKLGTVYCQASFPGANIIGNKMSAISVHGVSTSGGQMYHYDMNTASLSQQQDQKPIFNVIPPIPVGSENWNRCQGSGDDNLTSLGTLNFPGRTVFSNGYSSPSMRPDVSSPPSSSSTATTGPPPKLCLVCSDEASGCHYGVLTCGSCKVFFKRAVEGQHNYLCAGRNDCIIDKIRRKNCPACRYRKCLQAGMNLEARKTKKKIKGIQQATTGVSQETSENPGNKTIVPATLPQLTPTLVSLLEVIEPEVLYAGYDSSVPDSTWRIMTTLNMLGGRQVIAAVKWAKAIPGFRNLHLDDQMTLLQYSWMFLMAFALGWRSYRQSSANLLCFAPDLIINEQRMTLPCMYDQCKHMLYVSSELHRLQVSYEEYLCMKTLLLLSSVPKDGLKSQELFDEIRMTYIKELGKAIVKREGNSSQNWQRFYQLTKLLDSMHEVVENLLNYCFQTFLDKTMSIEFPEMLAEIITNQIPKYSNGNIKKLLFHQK
Sequence of Hepatocyte nuclear factor 4-alpha (Homo sapiens) (P41235 whole entry, looked up): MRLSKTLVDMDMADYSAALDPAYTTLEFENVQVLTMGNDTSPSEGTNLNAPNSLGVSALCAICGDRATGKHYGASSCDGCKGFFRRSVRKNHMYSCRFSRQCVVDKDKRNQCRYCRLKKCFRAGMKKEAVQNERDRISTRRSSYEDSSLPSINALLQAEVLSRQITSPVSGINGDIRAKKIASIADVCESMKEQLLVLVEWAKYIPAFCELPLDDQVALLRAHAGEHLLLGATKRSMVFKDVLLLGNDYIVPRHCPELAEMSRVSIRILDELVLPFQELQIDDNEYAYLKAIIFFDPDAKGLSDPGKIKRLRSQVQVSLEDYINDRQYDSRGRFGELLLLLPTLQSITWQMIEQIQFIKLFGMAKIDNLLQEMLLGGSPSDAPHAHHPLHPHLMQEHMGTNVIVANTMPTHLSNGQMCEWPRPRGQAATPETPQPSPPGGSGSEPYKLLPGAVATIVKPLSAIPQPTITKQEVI

`CC(C)=CC1C(C(=O)OCc2cccc(Oc3ccccc3)c2)C1(C)C` (configuration not stated): the compound was called inactive in experiment [1], in experiment [2], in experiment [3], in experiment [5], in experiment [6] and in experiment [7]. Also, the compound was called inactive in experiment [8], in experiment [9], in experiment [10], in experiment [11], in [12] and in experiment [13]. The outcome in [14] was inactive. Also, the AC50 in [4] was 12.8 µM (active).

As for `Cc1ccc(CCl)cc1`, the result in experiment [1], in [2], in experiment [3], in experiment [4], in experiment [5] and in [6] was inactive. The compound was called inactive in experiment [15], in [8], in experiment [16], in experiment [10], in experiment [17] and in [18]. The outcome in experiment [12], in [13] and in experiment [14] was inactive.

On to `CC(C)(COCC1CO1)COCC1CO1` (configuration not stated), for which the compound was called inactive in experiment [1], in [3], in experiment [4], in experiment [6], in [7] and in experiment [10]. Also, the call in experiment [19], in experiment [12], in experiment [13] and in experiment [14] was inactive. For the same compound, the AC50 in experiment [2] was 38.7 µM (active).

`O=S(=O)(Oc1ccc(Cl)cc1)c1ccc(Cl)cc1`: the AC50 is 63.8 µM (active) in experiment [1], 10.4 µM (active) in experiment [2] and 10.7 µM (active) in experiment [4]. The compound was classed as inactive in [3], in experiment [6], in experiment [7], in [9], in experiment [16] and in [18]. For the same compound, the compound was called inactive in experiment [20], in experiment [13] and in experiment [14].

As usually defined, the AC50 is the concentration giving half of the maximal activity seen.
